High-throughput results as filed in PubChem.
Mtb BioA inh: inhibitors of Mycobacterium tuberculosis BioA enzyme; purified M. tuberculosis BioA enzyme, plate reader; inhibition, % at 9.99 µM; 360,000 compounds, 0.096% hits; in the data active = inhibition above about 40%; inconclusive = no clear call, values can overlap the other calls
Y pestis TopoI: inhibitors of Yersinia pestis topoisomerase I | Y. pestis Topo-I cleavage product accumulation, plate reader | activity, % at 10 µM | 360,000 compounds, 0.064% hits | AID 504884; in the data active = activity above about 50%, passing the limit was not always enough; inconclusive = no clear call, values can overlap the other calls
Vc quorum ag: inducers of Vibrio cholerae quorum light production without autoinducers. AID 588436. activation, % at 18.7 µM. 350,000 compounds, 0.16% hits. V. cholerae BH1578 lux reporter, luminescence, 6 h; in the data active = activation mostly above about 9.7%, no sharp cut-off; inconclusive = no clear call, values can overlap the other calls; inactive = mostly below about 3.7%
TcdB GH inh: inhibitors of Clostridioides difficile toxin B glycohydrolase; 350,000 compounds, 0.24% hits; inhibition, % at 9.99 µM; TcdB glycohydrolase enzymatic assay, plate reader; AID 652162; in the data active = inhibition above about 10%
FadD28 FP inh: blocks FadD28 binding to the bisubstrate probe; inhibition, % at 12.5 µM; fluorescence polarization; AID 588549; 360,000 compounds, 0.22% hits; in the data active = inhibition above about 8.5%, passing the limit was not always enough; inconclusive = no clear call, values can overlap the other calls
Large screens that a line does not name were inactive. An excerpt weighted towards active compounds, which were near 0.58% of everything screened.

COc1cccc(CC(=O)OCC(=O)Nc2c(C)nn(-c3ccccc3)c2C)c1	TcdB GH inh 10.9
CCOC(=O)C1(CCc2ccccc2)CCN(C(=O)C2=C(C)OCCO2)CC1	none (no result: Mtb BioA inh)
O=C(O)c1cccnc1SCc1ccccc1Cl	TcdB GH inh 11
COc1ccc(OCc2cc(-c3ccc(Cl)cc3)no2)cc1	TcdB GH inh 19
Cc1cc2c(cc1S(=O)(=O)N(C)c1ccccc1)NC(=O)CO2	TcdB GH inh 20.8
CC1(C)OC2C(O1)[C@@H](CO)O[C@H]2n1cnc2c(N)ncnc21 (stereo not given in full)	TcdB GH inh 14 (no result: Mtb BioA inh)
CC(OC(=O)C1=COCCO1)C(=O)NC1CCCCC1 (stereo not given)	none
CC1=C/C(=C(/c2ccc(O)c(C)c2)c2ccccc2S(=O)(=O)O)C=CC1=O	none
CO[C@@H]1CN(C)C(=O)c2cc(NS(=O)(=O)c3cn(C)cn3)ccc2OC[C@@H](C)N(Cc2cccc(Cl)c2)C[C@H]1C	none (no result: Y pestis TopoI, Vc quorum ag, TcdB GH inh, FadD28 FP inh)
COc1ccc(C(=O)COC(=O)c2ccc(OC)c(OC)c2)cc1OC	TcdB GH inh 42
COc1ccc2c3c([nH]c2c1)[C@H](CO)NCC31CCN(C(=O)Cc2ccccc2)CC1	none (no result: Mtb BioA inh, Y pestis TopoI, Vc quorum ag, FadD28 FP inh)
Cc1cc(C)c(Nc2cc(S(=O)(=O)O)c(N)c3c2C(=O)c2ccccc2C3=O)c(C)c1	FadD28 FP inh 64.5 (no result: Mtb BioA inh, TcdB GH inh)
CN(C)/C=C/C(=O)c1ccc([N+](=O)[O-])c(CS(=O)(=O)c2ccc(Cl)cc2)c1	FadD28 FP inh 17.6
CO[C@@H]1CN(C)C(=O)c2cc(NC(=O)C3CCC3)ccc2OC[C@H](C)NC[C@H]1C	none (no result: Y pestis TopoI, Vc quorum ag, FadD28 FP inh)
C[C@H]1CCCCO[C@H](CN(C)C(=O)c2ccncc2)[C@@H](C)CN([C@@H](C)CO)C(=O)c2cc(NS(=O)(=O)c3ccc(F)cc3)ccc2O1	none (no result: Y pestis TopoI, Vc quorum ag, FadD28 FP inh)
CCOc1ccc2ccccc2c1/C=N/NC(=O)c1cc(C)[nH]n1	none
C[C@H](CO)N1C[C@H](C)[C@@H](CN(C)S(=O)(=O)c2ccccc2)Oc2ccc(NC(=O)NC3CCCCC3)cc2CC1=O	none (no result: Y pestis TopoI, Vc quorum ag, FadD28 FP inh)
O=C(C1CCCCC1)N1CC2(C1)[C@H](c1ccccc1)[C@@H](CO)N2Cc1ccccc1F	none (no result: Mtb BioA inh, Y pestis TopoI, Vc quorum ag, FadD28 FP inh)
O=Nc1c(O)n(Cc2ccc(Cl)cc2)c2ccccc12	Vc quorum ag 226 (no result: TcdB GH inh)
C[C@H]1CCCCO[C@@H](CN(C)CC2CCCCC2)[C@@H](C)CN([C@@H](C)CO)C(=O)c2cc(NC(=O)Cc3ccccc3)ccc2O1	none (no result: Y pestis TopoI, Vc quorum ag, FadD28 FP inh)
C[C@H]1CCCCO[C@@H](CN(C)Cc2ccccc2)[C@@H](C)CN([C@@H](C)CO)C(=O)c2cc(NC(=O)Nc3ccccc3)ccc2O1	none (no result: Y pestis TopoI, Vc quorum ag, FadD28 FP inh)
CN1C(=O)c2cc(NC(=O)c3ccc(F)c(F)c3)ccc2OC[C@@H]2O[C@@H](CC(=O)N3CCOCC3)CC[C@H]21	none (no result: Y pestis TopoI, Vc quorum ag, FadD28 FP inh)
COc1ccc(C(C)=NNc2ccc([N+](=O)[O-])cc2S(=O)(=O)Nc2ccccc2C(=O)O)c(OC)c1	none
COc1ccc(C(=O)N2CCOCC2)cc1S(=O)(=O)N1CCCc2ccccc21	TcdB GH inh 12 (no result: Mtb BioA inh)
COc1cc(/C=C/C(=O)OCC(=O)Nc2cccc(F)c2)ccc1O	none
COc1cc(-c2nc(=S)[nH][nH]2)cc(OC)c1OC	TcdB GH inh 30.2 (no result: Mtb BioA inh)
Cc1ccc(-n2c(SCC(=O)O)nc3c(sc(=S)n3-c3ccc(C)c(C)c3)c2=O)cc1	TcdB GH inh 30
O=C(NCc1ccc(Cl)cc1)C1CCN(S(=O)(=O)c2cccnc2)CC1	none
COc1ccc(CNC(=O)C[C@H]2C[C@H]3c4cc(NS(=O)(=O)c5ccc(F)cc5)ccc4O[C@H]3[C@H](CO)O2)cc1	none (no result: Y pestis TopoI, Vc quorum ag, FadD28 FP inh)
CNC(=O)C[C@@H]1CC[C@@H]2[C@@H](COc3ccc(NC(=O)Nc4c(C)noc4C)cc3C(=O)N2C)O1	none (no result: Y pestis TopoI, Vc quorum ag, TcdB GH inh, FadD28 FP inh)
COc1ccc2c3c(n(C)c2c1)[C@@H](CO)N(CC1CCCC1)CC31CCN(C(C)=O)CC1	none (no result: Mtb BioA inh, Y pestis TopoI, Vc quorum ag, FadD28 FP inh)
COc1ccc(NC(=O)N(C)C[C@@H]2OCCCC[C@H](C)Oc3ccc(NC(=O)Nc4cccc5ccccc45)cc3C(=O)N([C@H](C)CO)C[C@@H]2C)cc1	none (no result: Y pestis TopoI, Vc quorum ag, TcdB GH inh, FadD28 FP inh)
CCC(C)NC(=O)CSc1nnc(-c2cc(-c3ccc(C)cc3)nc3ccccc23)n1N (stereo not given)	Vc quorum ag 40.4 (no result: TcdB GH inh)
O=C(CSc1cccc2cccnc12)N/N=C/c1ccc(F)cc1	TcdB GH inh 11.1 (no result: Mtb BioA inh)
N#CC(C#N)=NNc1ccc(S(N)(=O)=O)cc1	FadD28 FP inh 25.0
CCCC(=O)N1CC2(CN(C(=O)CC3CC3)C2)c2c(n(C)c3cc(OC)ccc23)[C@H]1CO	none (no result: Mtb BioA inh, Y pestis TopoI, Vc quorum ag, FadD28 FP inh)
CC(=O)N1CC[C@@H]2[C@@H](CO)Nc3ccc(-c4ccccc4)cc3[C@@H]21	TcdB GH inh 11 (no result: Y pestis TopoI, Vc quorum ag, FadD28 FP inh)
COc1ccc(C(CNC(=O)c2oc3ccc(Br)cc3c2C)N2CCCCC2)cc1 (stereo not given)	none
CCCCNC(=O)c1sc(=S)n2c1[nH]c(=O)c1ccccc12	FadD28 FP inh 24 (no result: TcdB GH inh)
COc1ccc(C(=O)NCC2CCCO2)cc1S(=O)(=O)N1CCCc2ccccc21 (stereo not given)	none (no result: Mtb BioA inh)
O=C(C[C@@H]1C=C[C@H](NS(=O)(=O)c2ccc(F)cc2)[C@H](CO)O1)N1CCC(Cc2ccccc2)CC1	none (no result: Y pestis TopoI, Vc quorum ag, FadD28 FP inh)
CC(C)Sc1nnc(NC(=O)c2ccco2)s1	TcdB GH inh 22
CN1C(=O)C(c2nnc(Nc3cccc4ccccc34)s2)C2CC1(C)Oc1ccccc12 (stereo not given)	TcdB GH inh 10.9 (no result: Mtb BioA inh)
COc1ccccc1NS(=O)(=O)c1cccc(-n2c(O)c(C=Nc3ccccc3C(=O)O)c3ccccc3c2=O)c1	FadD28 FP inh 19.7
COc1ccccc1N(CCC#N)C(=O)CSc1nnc2ccccn12	none
COc1cc(/C=C/C(=O)OCC(=O)NCc2ccco2)ccc1O	TcdB GH inh 15
CCCCn1c(=O)[nH]c(=O)c2c1nc(-c1ccsc1)n2Cc1ccccc1	Y pestis TopoI 59.0 (no result: TcdB GH inh)
Cc1cc(=O)n2nc(N3CCCC(C(=O)N4CCc5ccccc54)C3)sc2n1 (stereo not given)	Vc quorum ag 17 (no result: TcdB GH inh)
O=C(Nc1ccccc1)N1C[C@@H]2[C@H](c3ccccc31)[C@H](CO)N2C(=O)c1ccncc1	none (no result: Y pestis TopoI, Vc quorum ag, FadD28 FP inh)
O=C(CN1C(=O)S/C(=C\c2cc(Cl)c(O)c(Cl)c2)C1=O)Nc1ccccc1	FadD28 FP inh 76
CC(=O)c1cccc(NC(=S)NC2CCCCCCC2)c1	FadD28 FP inh 14.1
CN(C)c1ccc(/C=C/c2cccc[n+]2[O-])cc1	TcdB GH inh 13
Cc1ccc(NC(=S)NNc2ccc([N+](=O)[O-])cc2S(=O)(=O)Nc2ccccc2C(=O)O)cc1C	none (no result: TcdB GH inh)
Cc1ccc(SCc2cc(=O)c3c(=O)n(-c4ccccc4)[nH]c3[nH]2)cc1	FadD28 FP inh 16.6
O=C(c1cccnc1)N1C[C@H]2[C@@H](c3ccccc31)[C@H](CO)N2C(=O)C1CCOCC1	none (no result: Y pestis TopoI, Vc quorum ag, FadD28 FP inh)
C/C(=N\NC(=O)c1ccccc1O)c1c(O)n(C2CCCCC2)c(=O)[nH]c1=O	FadD28 FP inh 11.6
CN1CCCC1C(O)(c1ccccc1)c1ccccc1 (stereo not given)	none (no result: TcdB GH inh)
Cc1ccc(C)c(C(=O)CN2C(=O)NC3(CCc4ccccc43)C2=O)c1 (stereo not given)	none
